Several values for one entry are separate records, joined by “and”; a condition that tells them apart may be missing. Equal values may be shown once. The whole screen tested about 59,000 compounds, of which about 1,500 (2.5%) were called active. Entries that show only a call come without a potency. Inconclusive results (about 10%) are left out. Calls follow the shape of the dose curve; as a rule, active = well fitted inhibition curve with a large enough effect; inconclusive = small, poorly fitted or top-dose-only effect; inactive = flat fitted curve, though single readings scatter. Many of the other results were omitted from the sample, so actives are more common in it than they were. Some structures have more than one record in an assay (separate samples or runs), and their calls can disagree.
Potency is read from the fitted curve at half-maximal effect.

Chain of N-terminal Xaa-Pro-Lys N-methyltransferase 1 (Homo sapiens) (Q9BV86 whole entry, looked up): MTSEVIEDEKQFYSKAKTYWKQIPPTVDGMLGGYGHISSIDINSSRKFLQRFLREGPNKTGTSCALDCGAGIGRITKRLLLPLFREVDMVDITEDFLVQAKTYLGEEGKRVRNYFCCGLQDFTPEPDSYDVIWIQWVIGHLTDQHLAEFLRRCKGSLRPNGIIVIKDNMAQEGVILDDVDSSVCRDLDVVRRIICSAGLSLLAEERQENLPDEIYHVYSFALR

This assay deals with N-terminal Xaa-Pro-Lys N-methyltransferase 1 (Homo sapiens) (UniProt Q9BV86). The assay can be described thus: Primary qHTS for Inhibitors of N-terminal methyltransferase 1 (NTMT1): MTaseGlo Assay. Also: nearly all actives have a fitted effect of over 65% in size. To be noted: NTMT1 MTase-Glo SAH luminescence, purified enzyme; series mostly up to 114 µM. From the text:
Assay Submitter (PI): Rong Huang Ph.D.
Purdue University, West Lafayette, IN 47907
The N-terminal methytransferase 1 is the first methyltransferase that methylates protein alpha-N-amines and plays an important role in regulating cell mitosis, chromatin interactions and DNA repair. It is observed to be over-expressed in various cancer patient tissues like malignant melanoma and colorectal cancer tissues. Knockdown of NTMT1 in cancer cells causes cell mitotic defects and enhances sensitivity to DNA damaging chemotherapeutics. […] These critical cellular processes in which NTMT1 is implicated, coupled with emerging links to cellular dysfunction, strengthen the inference that NTMT1 is a compelling novel anticancer target. Progress have been made in understanding the molecular properties of NTMT1 and the biological consequences of protein alpha-N-terminal methylation, but there are no specific small molecule probes available for NTMT1 to fully characterize its MTase activity. To address this unmet need, a panel of assay is created and established to enable quantitative high-throughput screening (qHTS) for novel, potent, and selective small molecule NTMT1 inhibitors. Two orthogonal qHTS that use different reagents (ThioGlo vs. MTaseGlo) are developed for primary robotic screening against the NCATS chemical library of more than 400,000 small molecules. Identified inhibitors are reacquired, validated, and further characterized.
MTaseGlo Assay is a luminescence screen that measure the activity of methyltransferases based on the reaction product S-adenosyl homocysteine (SAH). The substrate SAM is converted to SAH upon enzyme activation. MTase-Glo reagent and detection solution convert SAH to ATP and measure the light from the luciferase reaction.
Materials: NTMT1 enzyme, substrate SPKRIA, control peptide RCC1-6 is provided by the Huang laboratory.
SEQUENCE No. (e.g., 1, 2, 3, etc.); […] (e.g., Cells, Incubation, Reagent, etc.); VALUE; DESCRIPTION
1; Enzyme; 3 uL; Dispense enzyme mixture (final concentrations of 125 nM NTMT1 and 100 uM SAM) into Greiner 1536-well white / solid bottom assay plate (Greiner Bio One, Monroe, NC).
2; Compounds; 23 nL; Compounds and controls were transferred via a Kalypsys Pin Tool (Wako USA) equipped with a 1536-slotted pin array (Wako Automation, Richmond, VA)
3; Incubation; 15 min; Incubate at room temperature
4; Substrate; 1 uL; Dispense 1 uL of substrate at final concentration of 1 uM. Buffer solution was dispensed in control wells. The assay plate was covered with metal lids.
5; Incubation; 30 min; Incubate at room temperature, protected from lights.
6; Reagent; 1 uL; Dispensed 5x MTase-Glo detection reagent (R) into the assay plate. The plate was covered with metal lids.
7; Incubation; 30 min; Incubate the assay plates at room temperature in the dark to allow for SAH to be converted to ADP.
8; Reagent; 5 uL; Dispense 5 uL of 1x MTase-Glo Detection Solution (R) to allow for ADP to be converted to ATP which was then detected with a luciferase reaction.
9; Centrifuge; 15 sec; Centrifuge the assay plate for 15 seconds at 1000 RPM.
10; Incubation; 30 min; Assay plates were incubation at room temperature in the dark.
11; Detection; Luminescence; Plates were read on ViewLux detector (PerkinElmer). Data were normalized to no-enzyme (0% activity) and no-inhibitor (DMSO; 100%) controls, and the resulting percent inhibition data were fitted to a 4-parameter Hill equation using GraphPad Prism.
A general note: In qHTS, concentration-response curves come from the screen itself.
Consider `C=CCNc1oc(-c2cccnc2)nc1C#N`, for which the Potency entry is “inactive”. As for `CCOc1ccc(NC(=O)c2c(NCc3cccc(OC)c3OC)sc3c2CCC3)cc1`, the Potency result is “inactive”. On to `CCOc1ccc(NC(=O)c2c(NC(=O)Cc3ccccc3)sc3c2CCCCC3)cc1`, for which the Potency is 44.7 µM (active).

As to `Fc1cc(Nc2nc(-c3ccncc3)nc3ccccc23)ccc1-n1cncn1`, the Potency result was “inactive”. The value for `O=S(=O)(Nc1cccc2ccccc12)c1ccc(NCc2ccc(Br)cc2O)cc1` was “inactive”; that for `CCOC(=O)c1c(CNCc2ccccc2F)c2sc(C)cc2n1C` was “inactive”; that for `CC(C)c1ccccc1SC1=NS(=O)(=O)c2ccccc21` was “inactive”. For the compound `Cc1cc(C(=O)Nc2cccc(C(F)(F)F)c2)c2c(C)nn(-c3cccc(F)c3)c2n1`, the Potency entry is “inactive”. `O=C(Nc1nc2c(s1)CCCC2)c1ccccc1F`: the Potency was 35.5 µM (active). In the case of `CC(C)c1ccc2c(c1)c(SC(C)(C)C)c(CC(C)(C)C(=O)O)n2Cc1ccc(Cl)cc1`, the Potency result was “inactive and 79.4 µM (active)”. With `COCC1CCCN(C(=O)CC(c2ccc3c(c2)OCO3)c2c(O)cc(OC)cc2OC)C1` (configuration not stated), the Potency result is “inactive”. On to `CN1CCOc2cc(S(=O)(=O)N3CCN(S(=O)(=O)c4c(F)cccc4F)CC3)cnc21`, for which the Potency result is “inactive”. In the case of `O=C(NCc1ccc(Cl)c(Cl)c1)Nc1nnc(-c2ccncc2)s1`, the Potency entry was “inactive”.

Regarding `COc1ccc(C2Nc3cccc(OC)c3C(=O)N2Cc2ccccc2)cc1COc1ccc(NC(C)=O)cc1` (configuration not stated), the Potency entry is “inactive”. The value for `Cc1ccc(-n2ncc3c(NCCCn4ccnc4)ncnc32)cc1Cl` was 44.7 µM (active); that for `CC(=O)c1cccc(-c2ccc(-c3nc4ccccc4c(=O)[nH]3)o2)c1` was “inactive”; that for `Nc1ccc2c(=O)n3nc(Nc4ccc5c(c4)CCC5)sc3nc2c1` was “inactive”. Take `NS(=O)(=O)c1ccc(NC(=O)C(=O)Nc2ccc3nc4n(c(=O)c3c2)CCCCC4)cc1`: the Potency result is “inactive”. On to `COc1cc(Nc2ncc(F)c(Nc3ccc4c(n3)NC(=O)C(C)(C)O4)n2)cc(OC)c1OC`, for which the Potency result was “inactive and 1.52 µM (active)”. For `Cc1cc(C2N=C(Nc3nc4ccccc4o3)NC3=C2C(=O)CCC3)n[nH]1` (configuration not stated), the Potency result was “inactive”.

For the compound `Cc1ccc(C)c(NC(=O)Cn2ccn(-c3ccc(F)cc3)c(=O)c2=O)c1`, the Potency result was “inactive”. Regarding `CCOc1ccc(CCNC(=O)c2cc3ccccc3n2Cc2ccc(Cl)c(F)c2)cc1OCC`, the Potency entry is “inactive”. The value for `CCNC(=O)C#Cc1ccc2c(C(=Nc3ccc(CN(C)C)cc3)c3ccccc3)c(O)[nH]c2c1` was 31.6 µM (active); that for `O=C(CSc1ncc(CO)n1Cc1ccc(Cl)cc1)NCc1ccc(F)cc1` was “inactive”; that for `Cc1ccc2nc3sc(C(=O)NCCc4cccnc4)cc3cc2c1` was “inactive”. Turning to `Cc1cc(NS(=O)(=O)c2cc3c(cc2F)NC(=O)CC3)ccc1F`, the Potency result was “inactive”.

For the compound `CCN(CC)CCNC(=O)c1c(C)[nH]c(C=C2C(=O)Nc3ccc(F)cc32)c1C`, the Potency is 44.1 µM (active). The value for `O=C(Nc1ccc([S+](=O)([O-])Nc2nccs2)cc1)c1ccn[nH]1` was “inactive”; that for `O=C1NS(=O)(=O)c2cc(Cl)ccc21` was “inactive”; that for `Cc1ccc(N[S+](=O)([O-])c2cc3c(cc2N[C@@H](C)CO)NC(=O)CC3)cc1N[C@@H](C)CO` was “inactive”. The value for `Cc1cc(Nc2cccc(C(F)(F)F)c2)nc2ccc(NC(=O)c3ccc(=O)[nH]c3)cc12` was “inactive”.

As for `Cc1ccc(S(=O)(=O)Nc2ccccc2C(=O)Nc2ncc(-c3ccccc3)s2)cc1`, the Potency entry is “inactive”. As to `Cc1ccc(Nc2c(-c3ccc(C)s3)nc3ccccn23)cc1`, the Potency result is “inactive”. Regarding `CCc1ccc(-c2nn3c(C)nnc3s2)cc1NC(=O)c1ccc(-c2cccc(Cl)c2)o1`, the Potency result is “inactive”.

Regarding `Cn1cnc(CN=C2NC3=C(C(=O)CCC3)C(c3[nH]ncc3Cl)N2)c1` (configuration not stated), the Potency entry is “inactive”. `COc1cc2nc(Nc3ccccc3)nc(NC3CC3)c2cc1OC`: the Potency was 50.1 µM (active).

In the case of `Cc1cc2c(s1)c1cnn(Cc3cc(F)c(Cl)cc3Cl)c(=O)c1n2C`, the Potency result was “inactive”. The value for `O=C(Nc1nnc(-c2ccncc2)s1)Nc1cc(C(F)(F)F)ccc1F` was “inactive”; that for `NC(=O)C1CCN(c2nc(-c3cccc(F)c3)cs2)CC1` was “inactive”; that for `Cc1cc(Nc2cc(CN3CCOCC3)c3nc(C)c(Cc4ccc(Cl)cc4F)n3n2)n[nH]1` was 30.4 µM (active) and 7.08 µM (active) and 11.2 µM (active). `O=C1COc2cc([S+](=O)([O-])Nc3ccc(Cl)c(Cl)c3)c(Cl)cc2N1`: the Potency result was “inactive”.

`CCOc1ccc(CCNC(=O)c2cnon2)cc1OCC`: the Potency result was “inactive”. On to `O=c1c2ccccc2nc2sc(Nc3ccc(Oc4ccccc4)cc3)nn12`, for which the Potency entry is “inactive”. Take `N#Cc1nc(Nc2cccc(Cl)c2)nc(NC2CCCC2)n1`: the Potency result was “inactive”. With `CC(C)C(=O)Nc1nc2c(s1)CC(C(C)(C)C)CC2` (configuration not stated), the Potency is 79.4 µM (active).

Turning to `CCOc1cc(CCNC(=O)c2cc3sccc3n2Cc2ccccc2)cc(F)c1OCC`, the Potency entry is “inactive”. Regarding `O=C(Cc1ccccc1)Nc1sc2c(c1C(=O)Nc1ccc(Br)cc1)CCC2`, the Potency result was “inactive”.

Source of the values: PubChem BioAssay AID1645870 (National Center for Advancing Translational Sciences (NCATS), 2021).
